Rows were chosen to be rich in hits. Some 11% of all compounds tested hit in one or more screens of this group.
G9a inh: inhibitors of human histone lysine methyltransferase G9a | G9a H3K9 monomethylation, AlphaScreen, 2 h | Q96KQ7 | Potency, µM (titrated, usually from 102 µM), for the others: top-dose activity, negative = inhibition, most hits filed as inhibitors | 350,000 tested, 8.8% active; further: on the % scale 0 is the no-effect control and ±100 the full control effect; nearly all actives have a fitted effect of over 75% in size
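Using a bead-based AlphaScreen, monomethylated H3K9 product from 2 h room-temperature reactions (G9a 20 nM, peptide 500 nM, SAM 20 uM) was detected with 0.5 ug/mL rabbit anti-H3K9me1 antibody.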
HP1b binding inh: HP1-beta chromodomain-methylated histone interaction inhibition. P83916. AlphaScreen HP1-beta / biotin-H3K9me3 peptide binding. Potency, µM (top dose mostly 114 µM), without a hit: top-dose activity change, negative = inhibition, most hits filed as inhibitors. 390,000 tested, 0.56% active; further: nearly all actives have a fitted effect of over 70% in size
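HP1-beta protein (50 nM final) preincubated 30 min at room temperature with biotinylated H3(1-18)K9me3 peptide (50 nM) in PBS pH 7.4, 0.01% Tween-20, then compound added for 30 min. AlphaScreen streptavidin donor/nickel chelate acceptor beads (10 ug/mL final), 30 min dark, luminescence read.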
BAZ2B inh: BAZ2B (human) inhibition. AlphaScreen BAZ2B-H3K14Ac peptide displacement. Potency, µM (series often up to 114 µM), for inactives: at the highest dose activity change, negative = inhibition, usual class: inhibitors. 360,000 tested, 4.4% active; further: on the % scale 0 is the no-effect control and ±100 the full control effect; nearly all actives have a fitted effect of over 60% in size
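Inhibition is scored as reduced AlphaScreen emission. The BAZ2B/b-H3(5-23)K14Ac complex (50 nM each) in PBS pH 7.4, 0.01% Tween-20 meets compound (up to 110 uM) for 30 min at RT before bead addition.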
JMJD2A Tudor inh: inhibitors of human JMJD2A Tudor domain | AID 504339 | AlphaScreen JMJD2A-Tudor / H3K4me3 peptide binding | 390,000 tested, 4.4% active | O75164 | Potency, µM (doses to about 114 µM), for inactives: top-dose activity change, negative = inhibition, most hits filed as inhibitors; further: on the % scale 0 is the no-effect control and ±100 the full control effect; nearly all actives have a fitted effect of over 50% in size
L3MBTL1 block: blocks human L3MBTL1 | AlphaScreen L3MBTL1–H3K9me1 peptide binding | Q9Y468 | 230,000 tested, 0.66% active | AID 485360 | Potency, µM (top dose mostly 57.1 µM), for the others: at the highest dose activity, negative = inhibition, most hits filed as inhibitors; further: on the % scale 0 is the no-effect control and ±100 the full control effect; nearly all actives have a fitted effect of over 60% in size
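AlphaScreen assay: L3MBTL1 (50 nM final) was preincubated 30 min at room temperature with biotinylated H3(1-15)K9me1 peptide (75 nM final), then 30 min with library compounds; streptavidin donor and nickel chelate acceptor beads (10 ug/mL final) added, 30 min dark.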
Active calls of the source: *; ? = inconclusive; . = not tested or not shown; ! = a repeat was not active; [ ] = another dose, or the depositor's remark. The call rests on the fitted dose curve; in most records, active means well fitted inhibition curve with a large enough effect; inconclusive means small, poorly fitted or top-dose-only effect; inactive means no such curve, though single readings can be large or run the other way. Potency means the concentration at half of the fitted maximal effect.

SMILES	G9a inh	HP1b binding inh	BAZ2B inh	JMJD2A Tudor inh	L3MBTL1 block
COc1ccc(N2CCN(S(=O)(=O)CCNC(=O)COc3ccccc3C)CC2)cc1	45µM*	8%	?	-33%	3%
CC(C)(CN1CCc2ccccc2C1)NS(=O)(=O)c1ccccc1	10µM*	?	-31%	3.2µM*	4%
CC(=O)c1cc(NC(=O)c2ccc([N+](=O)[O-])cc2)c(=O)oc1C	22µM*	30%	-23%	9%	1%
S=C1NCCc2ccccc2C1c1ccccc1Cl (stereo not given)	5%[59 µM]	-14%	45µM*	?	-9%
Cn1c(=O)n(CCc2ccccc2)c(=O)c2c1nc1n2CCN1c1ccc(Cl)cc1	-5%[59 µM]	34%	2%	3%	.
Cc1ccc(S(=O)(=O)c2cn(Cc3ccccc3)c3cc(N4CCCC4)c(F)cc3c2=O)cc1C	4%[59 µM]	35%	3%	5%	.
COc1ccccc1C1/C(=C(/O)c2ccc(C)cc2)C(=O)C(=O)N1CCN1CCOCC1 (stereo not given)	28µM*	29%	-4%	-11%	13%
CC(C)CN1CCc2nc(N3CCN(C)CC3)ncc2C1	-3%[12.7 µM]	43%	?	-30%	.
C[C@@H]1CN(C(=O)c2nc3ccc(Cl)cn3c2CN(C)CCc2cnn(C)c2)C[C@H](C)O1	10%[59 µM]	34%	-10%	-3%	.
CC1=C(C(=O)OCCCBr)C(c2ccc3c(c2)OCO3)NC(=O)N1 (stereo not given)	50µM*	34%	-35%	-12%	2%
Cc1c(C)n(C)c2ccc(C(=O)NCCCN3CCN(c4ccccc4F)CC3)cc12	45µM*	?	?	56µM*	.
CC(C)c1ccc(O)c(NC(=S)NC(=O)c2ccc3c(c2)OCO3)c1	13µM*	-11%	?	?	.
CC(=O)N1N=C(c2ccc(C)cc2)CC1c1cn(-c2ccccc2)nc1-c1cccs1 (stereo not given)	7%[59 µM]	29%	-13%	-13%	.
COc1ccc(C2C=C(c3ccc(Cl)cc3)Nc3nc(NC(C)=O)nn32)cc1 (stereo not given)	?	.	32µM*	.	-9%
Clc1cccc(N2CCN(CCCN3CCN(c4ccccc4)CC3)CC2)c1	.	-22%[57 µM]	.	?	.
C#CCOc1ccc(C2C3=C(CC(C)(C)CC3=O)N(CC(=O)O)C3=C2C(=O)CC(C)(C)C3)cc1OC	.	25%	-1%	-4%	19%
CCOc1ccc(NC(=O)CC2C(=O)N(c3ccccc3)C(=O)N2C2CCCCC2)cc1 (stereo not given)	-32%[59 µM]	16%	-4%	-25%	.
Cc1ccc(NC(=S)N=Nc2c(O)n(C)c3ccc(S(=O)(=O)N4CCOCC4)cc23)cc1C	-21%	2%	-34%	-15%	-12%
O=C(O)c1ccc2c(c1)C(=O)N([C@@H](Cc1ccc(O)cc1)C(=O)O)C2=O	8%[12.7 µM]	.	-21%	-7%	9%
CN(C)c1ccc(N=Cc2cccn2C)cc1	8.9µM*	-34%	20µM*	50µM*	.
COC(=O)C1=C(C)NC(=O)/C1=C\c1ccco1	-50%	1%	?	-32%	-2%
Cc1sc2nc3ccc(NCc4ccco4)nn3c(=O)c2c1C	18µM*	73%	-7%	-32%	5%
CC1CN(S(=O)(=O)c2ccc(C(=O)Nc3nnc(-c4ccccn4)o3)cc2)CC(C)O1 (stereo not given)	-28%	37%	.	89µM*	.
CC(C)(C)c1ccc(C2Sc3ccccc3NC3=C2C(=O)c2ccccc23)cc1 (stereo not given)	10µM*	?	8.9µM*	25µM*	.
Cc1ccc(C(=O)OCC(=O)Nc2sc3c(c2C#N)CCCCC3)cc1NC(=O)c1ccco1	-11%[59 µM]	20%	-2%	-21%	-5%
SMILES	G9a inh	HP1b binding inh	BAZ2B inh	JMJD2A Tudor inh	L3MBTL1 block
CCc1nnc(NC(=O)C2CCCN(C(=O)c3ccoc3)C2)s1 (stereo not given)	.	34%	.	-16%	.
Cc1ccc(C(=O)NC(=S)Nc2cccc3nsnc23)cc1	6.3µM*	15%	-34%	-4%	-3%
Cc1ccc(-n2c(CCc3ccccc3)n[nH]c2=S)cc1C	2µM*	6%	-31%	?	-2%
O=C(CNC(=O)C1CCCCC1)OCC(=O)c1ccc(-c2ccccc2)cc1	.	18%[57 µM]	.	4%[57.1 µM]	.
O=C(OCC(=O)N1CCN(C(=O)COC(=O)c2ccccc2NCCO)CC1)c1ccccc1NCCO	.	41%	.	-2%	.
CC(C)C1Cc2c(sc3c2c(=O)n(-c2ccccc2)c2n[nH]c(=S)n32)CO1 (stereo not given)	1.3µM*	3%	-18%	20µM*	.
O=C(CCCc1nc(-c2ccccc2)no1)Nc1cccnc1	-3%	27%	2%	0%	8%
Oc1ccc(Br)cc1/C=N/N1CCCCC1	11µM*	-6%	-5%	-27%	-3%
O=C(NC(=S)Nn1cnc2c(cnn2-c2ccccc2)c1=O)c1ccc(Oc2ccccc2)cc1	7%[59 µM]	12%	5%	-12%	0%
O=C(CCc1nc(-c2ccccc2)no1)Nc1cccnc1	56µM*	20%	3%	-4%	.
Cc1ccc(S(=O)(=O)N2CCN(CC(=O)N(CC(C)C)c3c(N)n(CC(C)C)c(=O)[nH]c3=O)CC2)c(C)c1	?	24%	-4%	-18%	0%
CC(OC(=O)C1=Cc2ccccc2OC1)C(=O)NCC1CCCO1 (stereo not given)	.	?	.	22µM*	.
C=CC[n+]1c(-c2ccc(OC)cc2)csc1NNC(=O)Nc1ccccc1	14µM*	-34%	10µM*	50µM*	.
CCn1c(CCNC(=O)c2ccc(Cl)cc2)n[nH]c1=S	?	21%	5%	10µM*	.
CCC(=O)NC1CC(=O)N(c2ccc3c(c2)OCCO3)C1 (stereo not given)	-12%[59 µM]	20%	2%	-10%	.
FC(F)Oc1ccc(NC(=S)NNc2ccnc3cc(Cl)ccc23)cc1	40µM*	?	?	?	-8%
c1cncc(-c2nc(NCCCn3ccnc3)c3ccccc3n2)c1	-25%	21%	10µM*	20µM*	.
CN(C)c1ncc2nc(-c3cn(C)c4ccccc34)c(=O)n(C[C@H]3CCCO3)c2n1	1%[0.501 µM]	.	.	.	.
O=C(CSC1=Nc2ccccc2N=C(c2ccc(F)cc2)C1)Nc1cc(F)ccc1F	-25%[59 µM]	19%[57 µM]	-14%	-17%	.
O=C(COC(=O)C12CC3CC(CC(Cl)(C3)C1)C2)NCc1ccco1	.	19%	.	-22%	.
O=C(Cc1ccccc1)Nc1nc(=O)c2ccccc2s1	25µM*	51%	-24%[57.1 µM]	12%[11.4 µM]	-4%
O=C(N/N=C/c1ccccn1)c1cc(-c2ccncc2)nc2ccccc12	-4%[59 µM]	40%	79µM*	-1%	-8%
Cc1ccc2sc(N(CCCN(C)C)C(=O)c3ccc(S(=O)(=O)N(C)C4CCCCC4)cc3)nc2c1C	32µM*	?	?	?	-5%
O=C(NCCc1cnc[nH]1)c1cccs1	.	29%	-22%	-6%	.
COc1ccc(C2C(=O)N(C3CCC(C)CC3)CC(=O)N2CCC2=CCCCC2)cc1OC (stereo not given)	-9%[59 µM]	49%	-12%	-17%	.
COCCn1c(-c2ccc(OC)cc2)c(-c2ccc(OC)cc2)oc1=O	-21%[2.33 µM]	-12%	35µM*	-14%	.

Bioassay records: PubChem, National Center for Advancing Translational Sciences (NCATS)
